# CRFBP-R2 block – CRF-BP/CRF-R2 complex antagonism | inhibition, % at 11.8 µM | HEK293 CRF-R2/CRF-BP, CRF-induced calcium fluorescence | 350,000 tested, 0.59% active | AID 588475;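 active = inhibition of the ligand-induced calcium signal above about 50% at the single tested concentration, limit read from the data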
# GRIN3A LBD mod – modulates the human NR3A ligand-binding domain | NR3A LBD differential scanning fluorimetry, Tm shift; 0% = protein alone, 100% = glycine-bound protein | Tm shift relative to glycine control, % at 25 µM | 340,000 tested, 2.5% active | AID 1259313;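 active = melting temperature shift of at least 10% of the positive control shift, at one fixed dose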
# ANO1 activ – activates or potentiates the mouse TMEM16A chloride channel. Q8BHY3. HEK293 TMEM16A/YFP-H148Q/I152L, iodide quench fluorescence; stronger effect = lower value. B-score at 10 µM. 340,000 tested, 0.3% active;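 active = fluorescence-ratio B-score plate-corrected deviation score at least 3 library SD below zero, with starting fluorescence score within 5 deviations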;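 note: channel opened by trigger with iodide after compound preincubation; score built on the fluorescence ratio of max minus min over baseline; more negative score means more quench and so TMEM16A activation or potentiation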
# MPTP inh – permeability transition pore inhibition; isolated mouse mitochondria, Ca2+ swelling absorbance, 30 min; inhibition, % at 10 µM; 360,000 tested, 1.4% active; AID 602449;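 active = inhibition of 50% or more, scaled per plate between neutral and stimulator controls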;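 note: 0% = DMSO wells given calcium and 100% = 1 mM EGTA wells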
# TMEM16A inh – mouse TMEM16A channel inhibition, primary screen | Q8BHY3 | HEK293 TMEM16A/YFP iodide influx fluorescence, ionomycin | normalized B-score (activity score, 25-100; higher = stronger inhibition) at 10 µM | 310,000 tested, 1.2% active | AID 588511;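 active = ratio plate-corrected score three or more library SD toward inhibition, starting fluorescence score within five deviations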;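 note: score derived from kinetic fluorescence span divided by baseline fluorescence per well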
# CRFBP-R2 agonist – agonists of human CRF-binding protein/CRF-R2 receptor complex. activation, % at 13.2 µM. 350,000 tested, 0.46% active. HEK293 CRF-R2/CRF-BP, calcium dye fluorescence (FLIPR); percent of saturating CRF peptide response;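 active = activation of at least 50%, plus an integration ratio under a set limit after plate pattern correction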;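 note: plate controls were neutral control wells without compound for no effect and CRF at EC100 for full effect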
# Rh123 counter – mitochondrial membrane potential, counter-screen. shares compounds with MPTP inh. isolated mitochondria, Rhodamine 123 fluorescence. inhibition, % at 10 µM. 5,000 tested, 78% active; in the data active = inhibition above about 22%;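 note: 0% = DMSO vehicle and 100% = positive control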
# MPTP abs DR – dose response confirmation of mitochondrial permeability transition pore inhibitors; 780 tested, 58% active; shares compounds with MPTP inh; isolated mitochondria swelling, absorbance; IC50, µM; in the data active = IC50 below about 20 µM
# MPTP cs DR – MPTP inhibitor counter-screen activity, dose response; AID 651564; IC50, µM; shares compounds with MPTP inh; isolated mitochondria counterscreen, fluorescence read-out; 780 tested, 49% active; in the data active = IC50 below about 80 µM
# * marks the source's active call; other numbers are inactive results; i = inactive; x = not tested or not shown. Shown are actives, neighbours in structure and some others; about 5.1% of the full set was active somewhere.
SMILES,CRFBP-R2 block,GRIN3A LBD mod,ANO1 activ,MPTP inh,TMEM16A inh,CRFBP-R2 agonist,Rh123 counter,others
Cc1ccc(S(=O)(=O)N2CCC(=O)N(CCOCc3ccc(C(F)(F)F)cc3)CC2)cc1,-9,-3,i,78*,i,0,99*,
FC(F)(F)C(F)(F)C(F)(F)c1nc2nc(Cl)c(Cl)nc2[nH]1,-13,x,x,7,x,2,x,
CN(CC(=O)NC(=O)NC1CCCCC1)Cc1ccccc1,-3,7,i,-1,x,1,x,
CCCCN1C(=N)N([C@@H](C)CN2CCC[C@H]2CN2C(N)=NC[C@@H]2Cc2ccccc2)C[C@H]1[C@H](C)CC,8,0,i,0,x,0,x,
Cc1ccc(OCc2nc3c4c(ncn3n2)-c2ccccc2CC42CCCC2)cc1,-2,9,i,57*,i,0,-8,MPTP abs DR=8.4*;MPTP cs DR=>80
O=C(Nc1cccc([N+](=O)[O-])c1)Nc1cccc([N+](=O)[O-])c1,37,26*,i,91*,i,25,78*,
O=C(/C=C/c1cn(CC(O)CN2CCCCCC2)c2ccccc12)c1cccs1 (stereo unspecified),-127,-1,i,80*,i,65*,-21,
O=[N+]([O-])c1cc(Br)cc(C=Nc2ccc3c(c2)OCO3)c1O,10,6,i,75*,i,3,52*,
CC1=NN(c2ccc(C)cc2C)C(=O)C1C(c1ccccc1O)C1C(=O)N(c2ccc(C)cc2C)N=C1C (stereo unspecified),-12,-8,i,0,i,-1,x,
Oc1ccc(-c2n[nH]c(C(F)(F)F)c2-c2ccccc2)c(O)c1,1,2,i,84*,100*,0,76*,
Nc1ccc(CNC(=O)c2cc3cc(Cl)ccc3nc2N)cc1,x,x,x,17,x,x,x,
O=S(=O)(NCC(c1cccnc1)N1CCN(Cc2ccccc2)CC1)c1cc(F)ccc1F (stereo unspecified),6,-1,i,-2,i,-1,x,
O=C(NC1CCCC1)C(c1ccncc1)N(Cc1ccccc1)C(=O)c1ccc(-c2ccccc2)[nH]1 (stereo unspecified),-25,-1,i,0,i,2,x,
O=[N+]([O-])c1ccc(/C=N/Nc2ccc3ccccc3c2)o1,-26,21*,i,79*,i,3,32*,
CCC(C)(C)C1CCC(NC(=O)c2ccc(S(=O)(=O)N3CCOCC3)cc2)CC1 (stereo unspecified),-7,0,i,0,x,0,x,
CCCC1c2ccc(C)n2CCN1C(=O)Nc1ccccc1Cl (stereo unspecified),-3,-2,i,-2,i,35,x,
CCN(CC)S(=O)(=O)c1cccc(NC(=O)Nc2cccc(C(F)(F)F)c2)c1,26,31*,i,87*,100*,13,69*,
COc1cccc(C(=O)N2CCC(n3nccc3NC(=O)CCOc3ccccc3)CC2)c1,-2,-1,i,0,i,-1,x,
O=C(Nc1ccc2c(c1)OCO2)NC1(C(F)(F)F)Oc2ccccc2O1,21,1,i,55*,i,-1,60*,
O=C(N/C(=C/c1cccc([N+](=O)[O-])c1)C(=O)N1CCOCC1)c1ccccc1Br,-4,-1,i,-1,i,0,x,
COC(=O)c1cccc(NC(=O)Nc2ccc(Cl)c(Cl)c2)c1,4,43*,i,98*,i,28,70*,
OCCN1CCN(C2Cc3cc(Cl)ccc3Sc3ccc(Cl)cc32)CC1 (stereo unspecified) (tested in a mixture with another compound),-33,-1,i,84*,i,3,-11,
Cc1nn(Cc2noc(C(=O)NC3CCC(C)CC3)n2)c(C)c1Br (stereo unspecified),11,1,i,59*,i,-2,58*,
COc1ccc(C)cc1S(=O)(=O)N1CCCC(N2CCN(c3ccccc3)CC2)C1 (stereo unspecified),-2,x,x,0,x,-1,x,
Cc1cc2cc(CNC(=S)Nc3ccc(OC(F)F)cc3)ccc2[nH]1,-30,4,i,2,i,0,x,
SMILES,CRFBP-R2 block,GRIN3A LBD mod,ANO1 activ,MPTP inh,TMEM16A inh,CRFBP-R2 agonist,Rh123 counter,others
COc1ccccc1CNc1nc(NCC2CC2)nc2ccsc12,x,x,x,80*,x,x,92*,
CCOC(=O)/C=C/c1ccc2c(c1)S(=O)(=O)N(c1cccc(OC)c1)[C@H]2CC(=O)OCC,-8,-3,i,0,i,1,x,
Cc1cc2oc3cc(NCCC4CCCN4C)ccc3c(=O)c2cc1C (stereo unspecified),11,-10,i,94*,i,-1,-23,
O=C(CCCC(=O)Nc1cccc(Br)c1)N/N=C/c1cc([N+](=O)[O-])ccc1O,18,7,i,0,i,-2,x,
NCCCCCNC(=O)c1[nH]cnc1C(=O)N[C@@H](Cc1ccccc1)C(=O)OCc1ccccc1,6,1,i,0,x,-3,x,
O=[N+]([O-])c1ccc2c(c1N1CCCCC1)=NC1(CCCCC1)[N+]=2[O-],11,-2,i,58*,i,-1,36*,
O=C(COC(=O)CNC(=O)c1ccc(Cl)cc1Cl)NCc1ccco1,4,0,i,-3,i,0,x,
Cc1ccc(NS(=O)(=O)c2ccc(Cl)c(C(=O)Nc3ccccc3-c3nc4ccccc4[nH]3)c2)cc1C,-43,34*,i,88*,i,0,58*,
Cc1cc(C)c(C)c(S(=O)(=O)N[C@@H](C)C(=O)OCC(=O)NC2CCCC(C)C2C)c1C (stereo partly specified),-4,-1,i,0,x,-3,x,
O=C(CN1C(=O)NC2(CCCC2)C1=O)N1CCN(S(=O)(=O)c2ccc(Cl)c(C(F)(F)F)c2)CC1,24,1,i,-1,i,0,x,
CCN(CC)S(=O)(=O)c1ccc(S(=O)(=O)Nc2ccc3c(c2)oc2ccccc23)cc1,6,24*,i,60*,i,0,84*,
CC(Sc1ncn[nH]1)C(=O)Nc1cc(C(F)(F)F)ccc1Cl (stereo unspecified),4,2,i,1,x,1,x,
O=C(CSc1nnc(CNC(=O)c2c(F)cccc2F)o1)c1ccccc1,-2,1,i,0,i,0,x,
CCCCC/C=N/NC(=O)c1[nH]c2ccc([N+](=O)[O-])cc2c1C,-28,-11,i,76*,i,-5,73*,
O=C(CCc1ccccc1)NC(NC(=S)Nc1ccc(Br)cc1)C(Cl)(Cl)Cl (stereo unspecified),-7,14*,i,81*,i,-1,81*,
C[C@H](CO)N1C[C@H](C)[C@@H](CN(C)S(=O)(=O)c2ccc(F)cc2)Oc2c(NC(=O)c3ccncc3)cccc2C1=O,5,-2,i,0,x,-3,x,

# Bioassay records deposited in PubChem BioAssay by several laboratories.
